From PubChem BioAssay AID489043 (National Center for Advancing Translational Sciences (NCATS), 2010) come the findings set out here.

Structures are written as SMILES. Records with an inconclusive call do not appear. Values without a mark were called inactive. The source made the active and inactive calls. Calls follow the shape of the dose curve; as a rule, active = well fitted activation curve with a large enough effect; inconclusive = small, poorly fitted or top-dose-only effect; inactive = flat fitted curve, though single readings scatter.
Potency is read from the fitted curve at half-maximal effect.

Chain of Relaxin receptor 2 (Homo sapiens) (Q8WXD0 whole entry, looked up): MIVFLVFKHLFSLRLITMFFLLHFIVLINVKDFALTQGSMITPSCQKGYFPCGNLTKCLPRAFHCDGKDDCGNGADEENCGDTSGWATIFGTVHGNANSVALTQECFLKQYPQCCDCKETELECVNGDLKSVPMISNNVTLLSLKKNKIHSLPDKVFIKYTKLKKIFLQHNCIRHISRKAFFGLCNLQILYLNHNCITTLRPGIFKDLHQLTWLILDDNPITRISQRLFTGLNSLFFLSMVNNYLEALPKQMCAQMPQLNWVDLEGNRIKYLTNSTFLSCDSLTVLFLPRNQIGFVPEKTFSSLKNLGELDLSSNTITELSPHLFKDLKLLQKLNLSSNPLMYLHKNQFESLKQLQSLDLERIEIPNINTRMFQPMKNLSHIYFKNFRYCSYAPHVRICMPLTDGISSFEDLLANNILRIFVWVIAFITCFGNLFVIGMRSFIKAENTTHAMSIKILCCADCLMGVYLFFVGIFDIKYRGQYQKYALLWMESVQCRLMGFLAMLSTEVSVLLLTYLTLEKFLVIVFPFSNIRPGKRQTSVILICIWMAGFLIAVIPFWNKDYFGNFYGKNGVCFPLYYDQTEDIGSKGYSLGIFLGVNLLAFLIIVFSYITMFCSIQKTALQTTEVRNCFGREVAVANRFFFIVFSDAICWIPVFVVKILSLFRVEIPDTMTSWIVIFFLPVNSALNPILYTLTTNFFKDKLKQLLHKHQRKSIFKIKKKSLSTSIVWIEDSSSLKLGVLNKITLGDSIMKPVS

In this assay the target is Relaxin receptor 2 (Homo sapiens) (UniProt Q8WXD0). Nature of the assay: qHTS Assay for Agonists of the Relaxin Receptor RXFP1: RXFP2 Hit Validation. Also: nearly all actives have a fitted effect of over 65% in size.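 As to activation: 0% = buffer only basal cAMP and 100% = 29 nM porcine relaxin.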 The conditions noted are these: HEK293 RXFP2 cAMP TR-FRET, 30 min; series mostly up to 115 µM; activation: at the top concentration. In outline:
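Concentration-response EC50s (Hill equation) come from a cAMP TR-FRET assay in HEK293 RXFP2 cells, compound for 30 min at 37C with PDE4 inhibitor.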
A general note: Quantitative high-throughput screening tests each substance at several concentrations.
Take `COc1cc(-c2nnc(SCC(=O)N(C)C3CCS(=O)(=O)C3)o2)cc(OC)c1OC` (stereo unspecified): the “activation” value was 4.39% [at 44.7 µM].

In the case of `COc1ccc(S(=O)(=O)N2CCOCC2)cc1NC(=O)CSc1ncnc2ccccc12`, the Potency is 24.5 µM (active).

As to `CCc1ccc(-c2nc3ccc(Br)cc3c(C(=O)O)c2C)s1`, the Potency was 4.35 µM (active).

`Cc1ccccc1NC(=O)c1ccccc1NC(=O)c1ccco1`: the “activation” value is -2.61% [at 125 µM].

For the molecule `CCn1c(=O)c2sccc2n2c(CCCC(=O)NCc3cccnc3)nnc12`, the “activation” value is 27.9%.

As to `NC(=O)c1ccccc1NC(=O)CC12CC3CC(CC(C3)C1)C2`, the “activation” value was -2.23% [at 125 µM].

Regarding `CCOC(=O)CNC(=O)CSc1ccc2nnc(-c3cccnc3)n2n1`, the “activation” value was -13.2%.

Consider `CC1(C)Cc2c(sc3ncnc(NN)c23)CO1`, for which the “activation” value is 21.1% [at 44.7 µM].

Turning to `COc1ccc(OC)c(NC(=O)CSc2ccc3nnc(-c4cccnc4)n3n2)c1`, the “activation” value was 26.5%.

Take `CCN(CC)S(=O)(=O)c1ccc(N2CCOCC2)c(NC(=O)c2cc([N+](=O)[O-])ccc2Cl)c1`: the “activation” value is 14%.

With `CC(NC(=O)c1ccccc1NC(=O)c1ccco1)C(=O)O` (stereo unspecified), the “activation” value was 4.16% [at 125 µM].

As to `COC(=O)Cn1cnc2c(C#N)c3n(c2c1=O)CCCCC3`, the Potency is 9.77 µM (active).

As for `Nc1c(Cl)cc(-c2[nH]c3cc(C(=O)NCCO)ccc3c(=O)c2O)cc1Cl`, the Potency was 34.6 µM (active).

For `COCCNC(=O)NC(=O)COC(=O)C12CC3CC(CC(NC(C)=O)(C3)C1)C2`, the “activation” value was 4.39% [at 44.7 µM].

With `CC(=O)Nc1cccc(NC(=O)CSc2nc3c(c(=O)n(C)c(=O)n3C)n2C)c1`, the Potency was 34.6 µM (active).

For the molecule `CCn1c(SCC(=O)Nc2ccc(NC(C)=O)cc2)nc2c1c(=O)n(C)c(=O)n2C`, the Potency is 27.5 µM (active).

For the molecule `CC1(C)O[C@@H]2[C@H](O1)[C@@H](COS(=O)(=O)O)O[C@H]2n1cnc2c(N)ncnc21`, the Potency was 6.15 µM (active).

Turning to `O=C(Nc1ccccc1C(=O)O)c1ccc(NC(=O)C2CC2)cc1`, the “activation” value was -15%.

Consider `Cc1nc2scc(C)n2c(=O)c1S(=O)(=O)N1CCN(c2ccccn2)CC1`, for which the Potency is 30.9 µM (active).

For the molecule `Cc1ccc(C(=O)Nc2ccccc2C(N)=O)o1`, the “activation” value was -1.39% [at 125 µM].

Regarding `C=CCNc1ncnc2c1ncn2C1OC(CO)C(O)C1O` (stereo unspecified), the “activation” value is -17.7%.

As for `CC(=O)Nc1ccc(S(=O)(=O)NCc2cc(=O)n(C)c(=O)n2C)cc1`, the Potency is 30.9 µM (active).

Turning to `CCOc1ccc(NC(=O)CSc2ccc3nnc(-c4cccnc4)n3n2)cc1`, the Potency is 34.6 µM (active).

As to `Cn1c(=O)c2c(ncn2CC(=O)N/N=C/c2cn[nH]c2-c2ccc(F)cc2)n(C)c1=O`, the Potency is 21.8 µM (active).

`Nc1ncnc2c1ncn2[C@@H]1O[C@H](COS(=O)(=O)O)[C@@H](O)[C@H]1O`: the Potency was 12.3 µM (active).

In the case of `Cc1noc(NS(=O)(=O)c2ccc(N3Cc4ccccc4C3=O)cc2)c1C`, the Potency was 11.9 µM (active).

With `COc1ccc(NC(=O)CCCc2nnc3n(C)c(=O)c4sccc4n23)cc1`, the Potency was 34.6 µM (active).

Regarding `COc1ccc(C(=O)Nc2ccc(Cl)cc2C(=O)NCc2ccco2)cc1`, the Potency was 42.1 µM (active).

For the molecule `O=C(O)CCNc1ccc(NCCC(=O)O)c2c1C(=O)c1ccccc1C2=O`, the “activation” value was 1.48%.

Turning to `CC1CCN(S(=O)(=O)c2ccc3nc(N4CCN(c5ccccc5)CC4)ccc3c2)CC1`, the Potency was 15.4 µM (active).

Regarding `COc1ccc(C(=O)Nc2ccc(S(=O)(=O)Nc3onc(C)c3C)cc2)c(OC)c1`, the Potency was 9.43 µM (active).
